This is a sample that favours compounds with a hit; in the whole collection about 4% have one here.
DRV1 agonist: qHTS for Agonists of Human Resolvin D1 Receptor DRV1; Probable G-protein coupled receptor 32 (Homo sapiens), O75388; CHO-K1 GPR32 beta-arrestin PathHunter luminescence, 90 min; zero percent set by DMSO-only wells; activation, % at 76.9 µM; 48,000 compounds, 2.5% hits; AID 1346428, 2018;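 active means activation of at least 60% and not above a set upper limit, about 1 call in 100 departs from these limits; inconclusive means activation of 40% to 60%, or above that upper limit; inactive means activation under 40%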; further: 0% is about no effect
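CHO-K1 cells stably expressing ProLink-tagged GPR32 and Enzyme Activator-tagged beta-arrestin were seeded at 2,500 cells/well overnight, exposed to compounds for 90 min at 37 °C, then read by beta-Gal complementation chemiluminescence after 1 h detection reagent.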
p53null 39C kill: qHTS Screen for Compounds that Selectively Target Cancer Cells with p53 Mutations: Cytotoxicity of p53 Null Cells at the Nonpermissive Temperature. Potency, µM (series often up to 46.1 µM), without a hit: top-dose activity, negative = cell killing, usual class: cytotoxic. 55,000 compounds, 0.97% hits. H1299 p53-null (neo) cells, 39C, ATPlite viability, 24 h;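 further: potency means the concentration at half of the fitted maximal effect; 0% = DMSO only and -100% = full killing by 100 µM tamoxifen; nearly all actives have a fitted effect of over 50% in size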
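Cells seeded at 600/well, 37C overnight. Compound added (up to 46 uM), plates shifted to 39C for 24 hr. ATPlite added, luminescence read after 20 min at room temperature.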
p53null 32C kill: qHTS Screen for Compounds that Selectively Target Cancer Cells with p53 Mutations: Cytotoxicity of p53 Null Cells at the Permissive Temperature; H1299-neo p53 null cells, ATP luminescence, 24 h, 32C; Potency, µM (doses to about 46.1 µM), inactives show top-dose activity change, negative = cytotoxicity, hits mostly cytotoxic; 55,000 compounds, 0.62% hits; AID 903, 2007;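 further: potency means the concentration at half of the fitted maximal effect; 0% = DMSO only and -100% = full killing by 100 µM tamoxifen; nearly all actives have a fitted effect of over 55% in size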
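We seeded p53-null H1299-neo cells, incubated them overnight at 37C, and added compounds across a range up to 46 uM. After 24 hours at 32C, ATP reagent was applied for 20 min at room temperature and luminescence recorded.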
GALC G270D act: A Novel Cell-Based Assay to Identify Small Molecules for B -Galactocerebrosidase | 145M-Twi-hGALC-G270D cells, HMU-beta-Gal fluorescence, 48 h | Potency, µM (titrated, usually from 57.5 µM), hits mostly activators | 45,000 compounds, 0.1% hits | AID 1159614, 2016; further: potency means the concentration at half of the fitted maximal effect; 0% is about no effect; nearly all actives have a fitted effect of over 65% in size
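qHTS, 1536-well; 145M-Twi-hGALC-G270D cells (WT line also made) in DMEM/F12 + 10% FBS; compound incubation on live cells; HMU-β-gal 0.1 mM final, pH 5.2, NaTC; carbonate stop; fluorescence increase = enhanced residual activity.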
NTMT1 inh: Primary qHTS for Inhibitors of N-terminal methyltransferase 1 (NTMT1): MTaseGlo Assay. 59,000 compounds, 2.5% hits. AID 1645870, 2021. NTMT1 MTase-Glo SAH luminescence, purified enzyme. Potency, µM (series often up to 114 µM), for the others: at the top dose activity change, negative = inhibition, actives largely listed as inhibitors;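 further: potency means the concentration at half of the fitted maximal effect; plate controls were DMSO vehicle for no effect and no enzyme for full effect; nearly all actives have a fitted effect of over 65% in size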
Target sequence (Q9BV86 whole entry, looked up): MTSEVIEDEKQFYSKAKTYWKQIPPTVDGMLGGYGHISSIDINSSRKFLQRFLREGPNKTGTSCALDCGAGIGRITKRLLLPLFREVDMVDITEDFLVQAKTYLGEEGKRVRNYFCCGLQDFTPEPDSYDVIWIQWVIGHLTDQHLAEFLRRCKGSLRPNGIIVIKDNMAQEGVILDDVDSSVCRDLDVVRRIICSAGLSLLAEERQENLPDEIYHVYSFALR
SKOV3 invasion: Primary qHTS assay for Inhibitors of ovarian cancer metastasis using an organotypic tumor microenvironment (TME) model | 46,000 compounds, 0.1% hits | AID 1963576, 2024 | Potency, µM (highest dose often 45.8 µM), without a hit: top-dose activity change, negative = inhibition, hits mostly inhibitors | SKOV3ip1-GFP adhesion/invasion on 3D omental model, fluorescence;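 further: potency means the concentration at half of the fitted maximal effect; plate controls were DMSO wells for no effect and tomatine positive control wells for full effect; nearly all actives have a fitted effect of over 65% in size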
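A 3D layer of primary human omental fibroblasts, mesothelial cells, fibronectin and collagen I, grown 48 hr, received SKOV3ip1-GFP cells in serum-free medium plus compounds at 0.36-46 umol/L. After 2 hr RT and 16 hr 37 C, fixed adherent GFP cells were counted; normalized to DMSO and tomatine.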
Starred values were filed as active, the others as inactive; ! = a repeat was not active; [ ] = another dose, or the depositor's remark. Unless noted, the call rests on the fitted dose curve; in most records, active means well fitted curve in the direction sought with a large enough effect; inconclusive means small, poorly fitted or top-dose-only effect, or another doubt; inactive means no such curve, though single readings can be large; an effect the other way counts as inactive or inconclusive.

`Cc1ncc(CCCN(C)C)cc1Nc1ncc2c(n1)-c1ccc(C(F)(F)F)cc1NC(=S)C2` gave NTMT1 inh 32µM*.
For COc1ccc(C2=CC(c3ccccc3F)n3ncc(C(=O)Nc4ccc(C)cc4)c3N2)cc1 (stereo unspecified) the results were DRV1 agonist -5, p53null 39C kill 7%, p53null 32C kill 0%, GALC G270D act inactive, NTMT1 inh inconclusive and SKOV3 invasion 14%.
O=C(COc1ccccc1)Nc1nnc(SCc2cc(=O)c3ccccc3[nH]2)s1 was read as DRV1 agonist inconclusive, p53null 39C kill -2%, p53null 32C kill 4%, GALC G270D act inactive, NTMT1 inh -19% and SKOV3 invasion 0%.
Screening COc1ccccc1C(=O)NCCc1csc(-c2ccc(C(F)(F)F)cc2)n1 returned DRV1 agonist 12, p53null 39C kill 2%, p53null 32C kill inconclusive, GALC G270D act inactive, NTMT1 inh -2% and SKOV3 invasion 4%.
CC(=O)c1cccc(Nc2nc(-c3ccccc3Cl)nc3ccccc23)c1 was read as DRV1 agonist 15, p53null 39C kill inconclusive, p53null 32C kill 2%, GALC G270D act inactive, NTMT1 inh 11% and SKOV3 invasion inactive.
COc1c(NS(=O)(=O)c2ccc(C)cc2)cccc1C(=O)Nc1nc(-c2ccccc2)cs1 was read as NTMT1 inh 18%.
`CCCc1[nH]nc2c1C(c1cc(Cl)cc(Cl)c1O)C(C#N)=C(N)O2` (stereo unspecified) gave NTMT1 inh -2%[57.5 µM].
CCC(C)C(=O)O[C@@H]1[C@@H](O)[C@@H](O[C@H]2O[C@H](CO)[C@@H](O)[C@H](O)[C@H]2O)O[C@H](CO)[C@H]1O (stereo partly specified) was read as NTMT1 inh -6%[29.8 µM].
For COc1ccc(-c2noc(CNC(=O)c3ccc(OC)cc3OC)n2)cc1 the results were DRV1 agonist -5, p53null 39C kill inconclusive, p53null 32C kill -1%, GALC G270D act inactive, NTMT1 inh -3% and SKOV3 invasion inactive.
For CC1OC(O[C@H]2CC[C@@]3(C)C(CC[C@]4(C)C3CC=C3C5CC(C)(C)CC[C@]5(C(=O)OC5OC(CO)C(OC6OCC(OC7OCC(O)C(O)C7O)C(O)C6O)C(O)C5O)CC[C@]34C)C2(C)C)C(O)C(O)C1OC1OC(CO)C(O)C(OC2OC(CO)C(O)C(O)C2O)C1O (stereo partly specified) the results were NTMT1 inh 12%[6.45 µM].
Screening Cc1cc2n(n1)CCCN2C(=O)Nc1ccc(Cl)cc1 returned DRV1 agonist 108*, p53null 39C kill 30%, p53null 32C kill 10%, GALC G270D act inactive, NTMT1 inh inconclusive and SKOV3 invasion -13%.
Screening CC(C)c1ccccc1Cc1cc(C(=O)Nc2ccc(S(=O)(=O)c3ccccc3C(C)(C)C)cc2)c(O)c(O)c1O returned NTMT1 inh 71µM*! and SKOV3 invasion -24%.
`COc1cccc(NC(=O)CN(CCc2ccccc2)S(=O)(=O)c2ccc(Cl)cc2)c1` gave DRV1 agonist -6, p53null 39C kill -3%, p53null 32C kill -1%, GALC G270D act inactive, NTMT1 inh 2.5µM* and SKOV3 invasion -7%.
For CCOc1ccc(NS(=O)(=O)c2ccc3[nH]cc(C(=O)NCc4ccco4)c(=O)c3c2)cc1 the results were DRV1 agonist 67*, p53null 39C kill -24%, p53null 32C kill -1%, GALC G270D act inactive, NTMT1 inh inconclusive and SKOV3 invasion 5%.
For Cc1ccc(-c2cc(C(=O)Nc3ccccn3)c3ccccc3n2)cc1C the results were NTMT1 inh -8%.

High-throughput results: PubChem, National Center for Advancing Translational Sciences (NCATS)
